# Reference: PubChem BioAssay (EPA / NIEHS)
# Where “and” joins values, the source holds several entries; their conditions need not be identical. Equal entries are not always repeated. Records with an inconclusive call do not appear. Some compounds were tested as several samples or in several runs, with calls that do not always agree. Calls of active or inactive are those of the source. Rule for the calls, unless noted: active = hit-call score of the fitted dose curve at least 0.9, where 1 is the maximum; inconclusive = response in the unintended direction; inactive = score below 0.9.
# Experiments:
# [1] = target: Estrogen receptor (Homo sapiens) (UniProt P03372); assay: ATG_hERa_XSP2: Attagene TRANS-FACTORIAL Multi-Species (XSP2) HepG2 Assay for human Estrogen Receptor (ERa) (AID 2283827)
# Method in brief: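 Trans-activation of exogenous human ERa-Gal4 chimera read in HepG2 as reporter transcript after 24 h exposure; medium included 3 nM 6-alpha-fluorotestosterone and 1.5 nM norgestrel. Quantified by RT-PCR with capillary electrophoresis, positive-direction fitting against DMSO.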
# [2] = test system: frog Estrogen Receptor (ER2), gene 100174814; assay: ATG_frER2_XSP2: Attagene TRANS-FACTORIAL Multi-Species (XSP2) HepG2 Assay for frog Estrogen Receptor (ER2) (AID 2283828)
# Method in brief: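 Cells were transfected with reporter constructs under GAL4-UAS control, dosed with chemicals for 24 h, then lysed for RNA; the frog ER2-driven reporter mRNA was quantified by capillary electrophoresis of labeled PCR fragments, with activity fitted upward from DMSO.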
# [3] = target: Peroxisome proliferator-activated receptor gamma (Homo sapiens) (UniProt P37231); assay: ATG_hPPARg_XSP2: Attagene TRANS-FACTORIAL Multi-Species (XSP2) HepG2 Assay for human Peroxisome Proliferator-activated Receptor gamma (PPARg) (AID 2283829);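 note: actives raise reporter mRNA above DMSO so AC50 reflects PPARg activation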
# Method in brief: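 After transfecting HepG2 with GAL4-UAS reporter constructs, cells are dosed for 24 h; total RNA is reverse-transcribed, PCR-amplified, FAM-labeled, HpaI-digested and resolved by capillary electrophoresis. Activity is measured as mRNA induction relative to DMSO.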
# [4] = target: mouse Peroxisome Proliferator-activated Receptor gamma (PPARg), Pparg (gene 19016) (UniProt P37238); assay: ATG_mPPARg_XSP2: Attagene TRANS-FACTORIAL Multi-Species (XSP2) HepG2 Assay for mouse Peroxisome Proliferator-activated Receptor gamma (PPARg) (AID 2283830);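 note: hits are gains in reporter mRNA above DMSO so AC50 marks activation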
# Method in brief: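 Multiplexed TRANS reporter readout: after 24 h chemical exposure of transfected HepG2 cells (with 3 nM 6-alpha-fluorotestosterone, 1.5 nM norgestrel present), RNA reverse-transcribed, amplified, 6-FAM-labelled and resolved by capillary electrophoresis; mouse PPARg-Gal4 induction scored against DMSO.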
# [5] = target: Nuclear receptor subfamily 1 group I member 2 (Mus musculus) (UniProt O54915); assay: ATG_mPXR_XSP2: Attagene TRANS-FACTORIAL Multi-Species (XSP1) HepG2 Assay for mouse Pregnane X Receptor (PXR) (AID 2283831)
# Procedure: (§1) ATG_XSP2_multi-species_TRANS is a cell-based, multiplexed assay created by modifying the existing Attagene TRANS-FACTORIAL system to include a panel of nuclear receptors from some or all the following species: human (Homo sapiens), mouse (Mus musculus), frog (Xenopus laevis), zebrafish (Danio rerio), chicken (Gallus gallus), and turtle (Chrysemys picta). The ECOTOX-FACTORIAL format uses HepG2, a human liver cell line, with measurements taken at 24 hours after chemical dosing in a 24-well plate. Xsp2 included 3 nM 6-alpha-fluorotestosterone and 1.5 nM norgestrel to stimulate the androgen receptor.ATG_mPXR_XSP2 is one of 29 assay components measured or calculated from the ATG_XSP2_multi-species_TRANS assay. It is designed to make measurements of mRNA induction, a form of inducible reporter, as detected with fluorescence intensity signals by Reverse transcription polymerase chain reaction (RT-PCR) and Capillary electrophoresis technology.The assay endpoint ATG_mPXR_XSP2 was analyzed in the positive analysis fitting direction relative to DMSO as the negative control and baseline of activity. Using a type of inducible reporter, measures of mRNA for gain-of-signal activity can be used to understand the reporter gene at the transcription factor-level as they relate to the gene PXR. Furthermore, this assay endpoint can be referred to as a primary readout, because this assay has produced multiple assay endpoints where this one serves a reporter gene function. To generalize the intended target to other relatable targets, this assay endpoint is annotated to the nuclear receptor intended target family, where the subfamily is non-steroidal.
# (§2) Human liver HepG2 cells are transiently transfected with multiple reporter transcription units (MRTUs) in 6-well plates using FuGene 6 reagent (Roche; 3 ml FuGene/1 mg DNA). The MRTU constructs are regulated by a cis-regulating element (promoter). […] A major difference between the CIS and TRANS system is that in CIS activities of endogenous TFs are measured, whereas the TRANS assay evaluates changes in activities of exogenous, chimeric NR-Gal4 proteins. […] At the end of 24 hour incubation, total RNA was isolated using TriZol reagent (Invitrogen). The isolated RNA is then reverse-transcribed using oligo(dT) primer and Mo-MLV reverse transcriptase (Invitrogen) with DNAse I (Ambion) treatment for 30 min. The one-tenth of the produced cDNA was amplified by PCR using Taq DNA polymerase (Invitrogen) and two reporter sequence-specific primers. The PCR products were fluorescently labeled by primer extension with 6-arboxyfluorescein (6-FAM) 5'-labeled reporter sequence-specific primer (2 min at 95 C, 20 s at 68 C and 10 min at 72 C) and these products were digested with 5U of HpaI (New England Biolabs) for 2h at 37 C. The fragments were purified using Qiaquick PCR columns (Qiagen), analyzed on an ABI 3130xL genetic analyzer (Applied Biosystems) with peak positions identified by using a set of X-rhodamine (ROX)-labeled MapMarker1000 molecular weight standards (BioVentures). The raw capillary electrophoresis data was processed using Attagraph software (Attagene).
# [6] = target: zebrafish Thyroid Hormone Receptor alpha (TRa), thraa (gene 30670) (UniProt Q98867); assay: ATG_zfTRa_XSP2: Attagene TRANS-FACTORIAL Multi-Species (XSP1) HepG2 Assay for zebrafish Thyroid Hormone Receptor alpha (TRa) (AID 2283832);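 note: actives raise zebrafish TRa-Gal4 reporter transcript above DMSO baseline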
# Procedure: as §1, with “receptor.ATG_zfTRa_XSP2” for “receptor.ATG_mPXR_XSP2”, “ATG_zfTRa_XSP2” for “ATG_mPXR_XSP2”, “TR.” for “PXR.”
# as §2
# [7] = test system: zebrafish Peroxisome Proliferator-activated Receptor gamma (PPARg), gene 557037; assay: ATG_zfPPARg_XSP2: Attagene TRANS-FACTORIAL Multi-Species (XSP2) HepG2 Assay for zebrafish Peroxisome Proliferator-activated Receptor gamma (PPARg) (AID 2283833);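 note: actives increase reporter signal over DMSO so AC50 reflects activation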
# Method in brief: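 Multi-species TRANS format in HepG2, 24 h dosing; medium also contained 3 nM 6-alpha-fluorotestosterone and 1.5 nM norgestrel to stimulate androgen receptor. Zebrafish PPARg-GAL4 induced reporter mRNA was measured by RT-PCR/capillary electrophoresis.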
# [8] = target: zebrafish Thyroid Hormone Receptor beta (TRb), thrb (gene 30607) (UniProt Q9PVE4); assay: ATG_zfTRb_XSP2: Attagene TRANS-FACTORIAL Multi-Species (XSP1) HepG2 Assay for zebrafish Thyroid Hormone Receptor beta (TRb) (AID 2283836)
# Method in brief: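 Reporter transcripts were measured by RT-PCR with fluorescent primer extension and capillary electrophoresis, 24 h after chemical dosing of transiently transfected HepG2 cells. Activity was scored as upward signal versus DMSO baseline.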
# [9] = test system: turtle Thyroid Hormone Receptor, alpha (TRa), gene 101949057; assay: ATG_trTRa_XSP2: Attagene TRANS-FACTORIAL Multi-Species (XSP1) HepG2 Assay for turtle Thyroid Hormone Receptor, alpha (TRa) (AID 2283834);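 note: hits raise reporter mRNA over the DMSO baseline so AC50 marks activators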
# Method in brief: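 Transfection of HepG2 with multiple reporter transcription units, then chemical dosing for 24 h. Total RNA was reverse-transcribed, reporter sequences PCR-amplified and FAM-labelled, then sized by capillary electrophoresis. DMSO served as baseline.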
# [10] = ATG_M_61_XSP2: Attagene TRANS-FACTORIAL Multi-Species (XSP2) HepG2 Assay for M61 Transcription Factor (Internal Marker) (AID 2283835; active = hit-call score of the fitted dose curve at least 0.9, where 1 is the maximum; inactive = score below 0.9;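 note: reporter mRNA of an internal background marker read by RT-PCR and capillary electrophoresis; active means a rise in signal above the DMSO baseline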)
# Method in brief: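 Transient MRTU transfection of human HepG2; 24 h chemical dosing with 3 nM 6-alpha-fluorotestosterone + 1.5 nM norgestrel added for AR stimulation. RNA isolated, RT, PCR, FAM-labelled, HpaI cut, CE read. Positive direction vs DMSO.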
# Chain of Nuclear receptor subfamily 1 group I member 2 (Mus musculus) (O54915 whole entry, looked up): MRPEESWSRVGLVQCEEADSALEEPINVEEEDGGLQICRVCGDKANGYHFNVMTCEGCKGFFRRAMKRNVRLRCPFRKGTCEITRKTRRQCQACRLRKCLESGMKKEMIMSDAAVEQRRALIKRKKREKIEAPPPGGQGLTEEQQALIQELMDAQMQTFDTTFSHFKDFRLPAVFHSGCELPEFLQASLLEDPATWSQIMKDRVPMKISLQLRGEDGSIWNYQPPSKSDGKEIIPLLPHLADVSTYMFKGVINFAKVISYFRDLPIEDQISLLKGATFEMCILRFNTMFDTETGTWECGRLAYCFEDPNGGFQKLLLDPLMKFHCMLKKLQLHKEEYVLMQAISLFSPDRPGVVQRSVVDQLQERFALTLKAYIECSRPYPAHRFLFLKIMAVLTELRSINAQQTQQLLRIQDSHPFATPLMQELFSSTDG
# Chain of mouse Peroxisome Proliferator-activated Receptor gamma (PPARg), Pparg (gene 19016) (P37238 whole entry, looked up, the tested form may be a part): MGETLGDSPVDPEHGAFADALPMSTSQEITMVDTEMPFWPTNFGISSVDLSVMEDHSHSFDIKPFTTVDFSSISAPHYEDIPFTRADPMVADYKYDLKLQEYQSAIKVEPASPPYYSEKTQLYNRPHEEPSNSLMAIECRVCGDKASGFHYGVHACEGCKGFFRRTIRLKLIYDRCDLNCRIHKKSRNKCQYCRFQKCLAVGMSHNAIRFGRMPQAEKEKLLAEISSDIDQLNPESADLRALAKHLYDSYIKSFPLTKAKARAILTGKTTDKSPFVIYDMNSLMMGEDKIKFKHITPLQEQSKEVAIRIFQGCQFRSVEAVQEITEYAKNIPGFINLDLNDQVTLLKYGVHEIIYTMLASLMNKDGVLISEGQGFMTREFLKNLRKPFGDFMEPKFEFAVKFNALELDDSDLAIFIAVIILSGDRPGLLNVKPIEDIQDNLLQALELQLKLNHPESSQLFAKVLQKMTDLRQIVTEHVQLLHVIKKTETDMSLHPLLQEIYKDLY
# Chain of zebrafish Thyroid Hormone Receptor beta (TRb), thrb (gene 30607) (Q9PVE4 whole entry, looked up): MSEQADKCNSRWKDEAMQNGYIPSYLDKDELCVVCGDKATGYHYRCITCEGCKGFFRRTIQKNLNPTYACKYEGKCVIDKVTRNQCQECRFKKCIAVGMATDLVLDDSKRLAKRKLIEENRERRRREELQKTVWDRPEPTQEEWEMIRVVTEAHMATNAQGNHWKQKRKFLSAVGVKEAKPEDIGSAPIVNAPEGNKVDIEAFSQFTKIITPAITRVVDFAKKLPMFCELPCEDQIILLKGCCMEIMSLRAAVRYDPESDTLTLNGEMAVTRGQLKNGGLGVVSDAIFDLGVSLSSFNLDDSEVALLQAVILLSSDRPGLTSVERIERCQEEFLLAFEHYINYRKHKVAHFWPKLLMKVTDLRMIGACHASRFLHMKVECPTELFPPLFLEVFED
# Chain of Peroxisome proliferator-activated receptor gamma (Homo sapiens) (P37231 whole entry, looked up, the tested form may be a part): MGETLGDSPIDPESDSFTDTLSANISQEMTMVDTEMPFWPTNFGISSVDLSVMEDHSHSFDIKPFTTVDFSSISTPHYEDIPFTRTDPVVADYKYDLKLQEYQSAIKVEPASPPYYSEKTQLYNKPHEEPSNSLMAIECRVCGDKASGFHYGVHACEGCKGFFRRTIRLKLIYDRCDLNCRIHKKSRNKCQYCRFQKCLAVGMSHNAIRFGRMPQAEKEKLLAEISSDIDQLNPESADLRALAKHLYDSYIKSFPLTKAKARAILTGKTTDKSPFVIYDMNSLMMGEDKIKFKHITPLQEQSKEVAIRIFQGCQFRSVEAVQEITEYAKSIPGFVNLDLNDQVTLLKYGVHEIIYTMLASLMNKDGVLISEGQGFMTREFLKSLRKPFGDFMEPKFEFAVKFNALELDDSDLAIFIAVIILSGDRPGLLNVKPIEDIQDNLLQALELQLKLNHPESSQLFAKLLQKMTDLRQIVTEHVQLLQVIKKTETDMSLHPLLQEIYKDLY
# Chain of zebrafish Thyroid Hormone Receptor alpha (TRa), thraa (gene 30670) (Q98867 whole entry, looked up, the tested form may be a part): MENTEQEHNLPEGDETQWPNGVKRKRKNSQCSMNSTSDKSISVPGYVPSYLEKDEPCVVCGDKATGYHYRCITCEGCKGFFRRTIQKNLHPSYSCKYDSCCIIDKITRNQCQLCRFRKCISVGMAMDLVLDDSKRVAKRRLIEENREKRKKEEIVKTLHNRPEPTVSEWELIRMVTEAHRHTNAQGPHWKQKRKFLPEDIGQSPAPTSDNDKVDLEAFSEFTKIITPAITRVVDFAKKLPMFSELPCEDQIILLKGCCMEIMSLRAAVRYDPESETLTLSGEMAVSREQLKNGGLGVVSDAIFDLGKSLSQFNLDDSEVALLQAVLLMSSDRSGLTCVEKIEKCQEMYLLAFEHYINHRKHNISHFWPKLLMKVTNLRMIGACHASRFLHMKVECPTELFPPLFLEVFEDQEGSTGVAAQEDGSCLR
# Chain of Estrogen receptor (Homo sapiens) (P03372 whole entry, looked up, the tested form may be a part): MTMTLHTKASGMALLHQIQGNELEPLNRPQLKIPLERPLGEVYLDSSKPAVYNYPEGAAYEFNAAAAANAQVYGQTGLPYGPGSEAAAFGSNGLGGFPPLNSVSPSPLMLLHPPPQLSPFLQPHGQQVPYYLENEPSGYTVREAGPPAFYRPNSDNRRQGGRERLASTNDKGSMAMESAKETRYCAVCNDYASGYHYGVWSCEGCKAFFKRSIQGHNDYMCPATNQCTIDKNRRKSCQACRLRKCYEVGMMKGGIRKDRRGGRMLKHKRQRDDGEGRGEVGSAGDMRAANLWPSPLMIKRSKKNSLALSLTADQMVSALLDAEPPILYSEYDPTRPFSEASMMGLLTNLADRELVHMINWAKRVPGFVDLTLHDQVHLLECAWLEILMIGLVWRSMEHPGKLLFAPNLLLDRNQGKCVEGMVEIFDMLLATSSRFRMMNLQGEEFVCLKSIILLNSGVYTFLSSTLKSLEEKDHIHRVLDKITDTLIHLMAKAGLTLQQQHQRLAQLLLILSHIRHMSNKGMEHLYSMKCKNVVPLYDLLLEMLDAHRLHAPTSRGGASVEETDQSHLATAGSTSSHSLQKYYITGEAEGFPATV
Structure (SMILES),AC50 [1],AC50 [2],outcome [3],outcome [4],outcome [5],outcome [6],AC50 [7],outcome [8],outcome [7],outcome [9],outcome [10],AC50 [3],AC50 [4],AC50 [5]
CCC(C)(C)c1ccc(O)cc1,6.43 µM (active) and 3.44 µM (active),27.9 µM (active) and 3.07 µM (active),inactive,inactive,inactive,inactive,165 µM (active) and 100 µM (active),inactive,–,–,–,–,–,–
CC(C)(C)c1ccc(O)cc1,–,14.9 µM (active) and 6.96 µM (active),inactive,inactive,–,inactive,–,inactive,inactive,inactive,inactive,–,–,–
O=P(Oc1ccccc1)(Oc1ccccc1)Oc1ccccc1,1.44 µM (active),2.82 µM (active),–,–,–,inactive,9.78 µM (active),inactive,–,inactive,inactive,4.79 µM (active),5.79 µM (active),0.303 µM (active)
CCCCc1ccc(O)cc1,4.58 µM (active) and 3.47 µM (active),4.69 µM (active) and 2.33 µM (active),–,–,inactive,inactive,–,inactive,inactive,–,inactive,100 µM (active),74.6 µM (active) and 93.5 µM (active),–
c1ccc2c(c1)Nc1ccccc1S2,12.7 µM (active) and 8.42 µM (active),16.7 µM (active) and 5.21 µM (active),–,–,inactive,inactive,–,inactive,inactive,inactive,inactive,22.2 µM (active) and 21.7 µM (active),27.6 µM (active) and 21.1 µM (active),4.49 µM (active)
O=S(=O)(c1ccc(O)cc1)c1ccc(O)cc1,1.87 µM (active) and 2.38 µM (active),26.9 µM (active) and 5.73 µM (active),–,–,inactive,inactive,–,inactive,–,inactive,inactive,8.88 µM (active) and 28.6 µM (active),33.1 µM (active) and 63.1 µM (active),–
